Test results from PubChem BioAssay (NCI).
Where “and” joins values, the source holds several entries; their conditions need not be identical. Equal entries are not always repeated. About 83,000 compounds went through this panel and 20% of them were active in at least one assay; those are over-represented in the sample as a whole.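 Note: values are percent growth. 100 is the growth of untreated cells, values between 100 and 0 indicate rising inhibition; between -100 and 0 indicates cell death.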 A number with no mark means an inactive call. Calls of active or inactive are those of the source.

What follows are molecules tested on COLO 205 colon (assay: NCI-60 one-dose screen, 48 h (100 = growth as untreated, 0 = no growth, -100 = all killed)). Conditions: 10 µM.
Procedure: Cells are grown in 96 well plates and exposed to the test compound for 48 hours. Compounds are tested at a single concentration, which is 10^-5 M for most compounds. The reported endpoint is percent growth (GI% or GIPRCNT), where numbers from 0 - 100% represent growth inhibition, and numbers from -100% - 0 represent cell death. For example, a value of 40 represents 60% growth inhibition. A value of 0 means no net growth occurred over the course of the experiment. A value of -40 indicates 40% of cells at the beginning of the experiment died by the end of the experiment. A value of -100 means all cells are dead at the end of the experiment.
NCI-60 Human Tumor Cell Lines Screen was performed using the standard one-dose NCI protocol, which is described in more detail at https://dtp.cancer.gov/discovery_development/nci-60/default.htm.
Compounds with GIPRCNT values below 10 were considered active. Activity score was based on GIPRCNT using the following formula: […]
Score is 0 for GIPRCNT values of 100 or above, 50 for GIPRCNT values of 0, and 100 for GIPRCNT values of -100.

Row | Compound | growth
1 | O=C(O)CCCc1ccc(N(CCCl)CCCl)cc1 | 104% and 105%

Same assay, conditions: 10 µM unless noted

Row | Compound | growth
2 | CCC1CCC(=O)O1 (stereo not given) | 104% and 125%
3 | CCCCCCCCCCCCCCCC[N+](C)(C)C | -74% (active) and -89.8% (active)
4 | O=NN1CCCCC1 | 107%
5 | C[N+]12CCC34C5=CC(=O)C(=O)C=C5[N+]5(C)C(=O)CC6OCC=C(C1)C(CC32)C6C45 (stereo not given) | 101%
6 | C[C@]12CC[C@@H](OC(=O)N(CCCl)N=O)C[C@@H]1CC[C@@H]1[C@@H]2CC[C@]2(C)C(=O)CC[C@@H]12 | -72.1% (active)
7 | Cc1cc(N)ccc1N | 120%
8 | CNC(=O)Oc1ccc(Cl)cc1SSc1cc(Cl)ccc1OC(=O)NC | 110%
9 | NC(=O)c1c(Br)c(Br)c(Br)c(Br)c1C(=O)O (tested in a mixture with another compound) | 113% and 104%
10 | CC[C@H](C)[C@H](NC(=O)[C@H]1CCCCN1C)C(=O)N(C)[C@H](CCc1nc(C(=O)N[C@@H](Cc2ccccc2)C[C@H](C)C(=O)O)cs1)C(C)C | -37.9% (active)
11 | CC(=O)c1cccc(S(=O)(=O)F)c1 | 114%
12 | Cc1ccc(P(=O)(O)O)cc1 | 126%
13 | C[C@]12CCC(=O)C[C@@H]1CC[C@@H]1[C@@H]2CC[C@]2(C)[C@@H](OC(=O)N(CCCl)N=O)CC[C@@H]12 | 31.8%
14 | c1ccc2c(c1)sc1ccccc12 | 98.6%
15 | O=c1c2ccccc2nc(-c2ccccc2Cl)n1-c1nnc(C(F)(F)F)s1 | 43.6%
16 | C/C=C(/C)C(=O)O[C@H]1CC[C@@]2(C)[C@@H]3CC[C@H]4[C@]5(O)C[C@H](O)[C@@]6(O)[C@@H](CN7C[C@@H](C)CC[C@H]7[C@@]6(C)O)[C@]5(O)C[C@@]42O[C@@]13O | 118%
17 | COc1ccc(O)c2c(=O)c3c(OC)cc4c(c3oc12)[C@@H]1C=CO[C@@H]1O4 | 36.1%
18 | C[Se]/C=C1/C(=O)N(c2c(Cl)cccc2Cl)c2ccccc21 | 38.9%
19 | Cc1cc[n+](CCc2ccccc2)cc1 | 127% and 119%
20 | CCC1(CCSC#N)C(=O)NC(=O)NC1=O | 108%

Row | Compound | growth
21 | O=C=Nc1ccc(Br)cc1 | 111%
22 | C/C(=N/OC(=O)N(C)C)c1ccc(Cl)c(Cl)c1 | 111%
23 | Cc1cc(NC(=O)NCCCOc2ccc(N3C(N)=NC(N)=NC3(C)C)cc2Cl)ccc1S(=O)(=O)F | 27.9%
24 | COc1c(O)cc2c(c1OC)-c1ccc(SC)c(=O)cc1C(NC(C)=O)CC2 (stereo not given) | -44.6% (active)
25 | COc1cc2c(c(OC)c1OC)-c1ccc(O)cc1[C@@H](NC(C)=O)CC2 | -32.6% (active) and -83.8% (active)
26 | C[N+]1(C)CCCC1c1cccnc1 (stereo not given) | 109%
27 | Cn1cc(-c2csc(-c3cn(CCCCN4CCOCC4)c4ccc(F)cc34)n2)c2cccnc21 | 65.9%
28 | CC[C@H](C)[C@H](NC(=O)[C@H]1CCCCN1C)C(=O)N(C)[C@H](C(=O)NC12CC(C(=O)N[C@@H](Cc3ccccc3)C[C@H](C)C(=O)OC)(C1)C2)C(C)C | 110%
29 | O=c1[nH]c(=O)n(Cl)c(=O)n1Cl | 117% and 123%
30 | NC(N)=NC(N)=Nc1ccc(Cl)cc1 | 112%
31 | C/C(=C\c1ccn(-c2ccc(N)cc2F)n1)[C@@H]1C[C@@H]2O[C@]2(C)CCC[C@H](C)[C@H](O)[C@@H](C)C(=O)C(C)(C)[C@@H](O)CC(=O)O1 | -5.18% (active)
32 | Cc1ccc(NC2=N[C@]34CC(=O)CC[C@]3(C)[C@H]3CC[C@]5(C)C(=O)CC[C@H]5[C@@H]3C[C@@H]4S2)c(C)c1 | 62.4%
33 | O=C(O)C(F)F | 105%
34 | O=C1C=C(N2CC2)c2ccccc2C1=O | 94.3%
35 | COC12CC3(C)C(C4=CC(=O)OC4)CCC3(O)C3CCC4=CC(=O)CCC4(CO1)C32 (stereo not given) | 116%
36 | COc1ccn(C)c(=O)c1C#N | 95.9%
37 | COc1ccc(CN)cc1OC | 122% and 109%
38 | C[C@]12CCc3nc(-c4ccc(O)c(O)c4)sc3C1=CC[C@@H]1[C@@H]2CC[C@]2(C)C(=O)CC[C@@H]12 | 55.4%
39 | O=[N+]([O-])c1ccc(OCc2ccc(S(=O)(=O)F)c(Cl)c2)c(Cl)c1 | 101%

Same assay, conditions: 75 µM

Row | Compound | growth [%]
40 | O=C(O)CCCc1ccc(N(CCCl)CCCl)cc1 | 66.2
